Compound activity from PubChem.
Shown is part of a subset that was picked to be rich in hits.
Shiga toxin inh – blocks Shiga toxin action in Vero cells; Vero cells, Shiga toxin protein synthesis inhibition reporter; inhibition, % at 38.7 µM; 290,000 tested, 9.2% active; AID 2315; in the data active means inhibition mostly above about 28%, no sharp cut-off; inactive means mostly below about 43%; further: 0% is about no effect
LmPK inh – blocks Leishmania mexicana pyruvate kinase activity; Q27686; purified LmPK, Kinase-Glo ATP luminescence, 1 h; 290,000 tested, 0.37% active; Potency, µM (doses to about 57.5 µM), for the others: at the highest dose activity change, negative = inhibition, most hits filed as inhibitors; further: potency means the concentration at half of the fitted maximal effect; on the % scale 0 is the no-effect control and ±100 the full control effect
Target sequence (Q27686 whole entry, looked up): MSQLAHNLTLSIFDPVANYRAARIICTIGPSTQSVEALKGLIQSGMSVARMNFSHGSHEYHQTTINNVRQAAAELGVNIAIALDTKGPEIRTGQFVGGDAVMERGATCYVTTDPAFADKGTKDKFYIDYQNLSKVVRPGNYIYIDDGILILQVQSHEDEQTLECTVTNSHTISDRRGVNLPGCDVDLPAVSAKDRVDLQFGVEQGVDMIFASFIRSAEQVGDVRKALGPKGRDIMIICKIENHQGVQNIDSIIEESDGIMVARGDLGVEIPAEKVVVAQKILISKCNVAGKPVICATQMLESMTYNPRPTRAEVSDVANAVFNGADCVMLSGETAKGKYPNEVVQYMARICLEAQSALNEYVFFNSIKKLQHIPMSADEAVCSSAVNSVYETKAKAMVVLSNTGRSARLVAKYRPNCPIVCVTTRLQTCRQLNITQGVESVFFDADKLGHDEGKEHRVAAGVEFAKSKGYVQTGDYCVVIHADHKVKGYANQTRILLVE
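0.1 nM LmPK, 0.5 mM PEP, 0.1 mM ADP; 50 mM imidazole pH 7.2, 7 mM MgCl2, 50 mM KCl; 1 h RT. Kinase-Glo luminescence readout, normalized to no-enzyme (full inhibition) and uninhibited wells.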
FBPA Giardia inh – blocks Giardia fructose-bisphosphate aldolase activity; purified Giardia FBPA; 290,000 tested, 0.71% active; Potency, µM (titrated, usually from 59.6 µM), without a hit: at the highest dose activity, negative = inhibition, actives largely listed as inhibitors; A8B2U2; further: potency means the concentration at half of the fitted maximal effect; on the % scale 0 is the no-effect control and ±100 the full control effect; nearly all actives have a fitted effect of over 55% in size
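40 nM FBPA preincubated 10 min at RT with compound (up to 57.5 uM final), then substrate plus GAPDH/TPI/NAD/arsenate coupling and diaphorase/resazurin added. Fluorescence read after 20 min at RT, 525/598 nm.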
RE007 growth inh – less growth of the S. pombe RE007 Vpr strain; AID 651644; 360,000 tested, 0.21% active; Potency, µM (top dose mostly 92.2 µM), inactives show top-dose activity change, negative = less growth, hits mostly inhibitors; S. pombe RE007 Vpr strain, BacTiter-Glo ATP luminescence, 24 h; active means well fitted falling curve with a large enough effect; inconclusive means small, poorly fitted or top-dose-only effect; inactive means no such curve, though single readings can be large or run the other way; further: potency means the concentration at half of the fitted maximal effect; on the % scale 0 is the no-effect control and ±100 the full control effect; nearly all actives have a fitted effect of over 50% in size
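Fission yeast strain RE007, carrying one chromosomally integrated HIV-1 vpr copy, was seeded at OD 0.01 in PMG+AL medium with 23 nL pinned compound. After 24 h at 30 °C and 99% humidity, viability was read by BacTiter-Glo luminescence.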
Cycloheximide cs – affects cycloheximide protein synthesis inhibition readout, counter-screen | max response, % | cell reporter, cycloheximide protein synthesis inhibition counterscreen | 300,000 tested, 12% active; in the data active means max response mostly above about 13%, no sharp cut-off; inactive means mostly below about 14%; further: read at 38.3 µM for the half of the compounds with a filed dose; 0% is about no effect
TbPYK inhibitor – inhibitors of Trypanosoma brucei pyruvate kinase; Q57TT1; TbPYK enzyme, Kinase-Glo Plus ATP luminescence, 45 min; Potency, µM (series often up to 76.8 µM), for inactives: at the highest dose activity, negative = inhibition, hits mostly inhibitors; 410,000 tested, 0.12% active; AID 624173; further: potency means the concentration at half of the fitted maximal effect; on the % scale 0 is the no-effect control and ±100 the full control effect; nearly all actives have a fitted effect of over 50% in size
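TbPYK + substrate in 50 mM TEA pH 7.2, 100 mM KCl, 10 mM MgCl2, 0.05% BSA, 0.01% Tween-20; cpd pinned; ADP 130 uM final; 45 min RT; Kinase-Glo Plus 10 min; luminescence endpoint.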
Numbers without * were called inactive; ? = inconclusive; . = not tested or not shown; + = active, no number; [ ] = dose if it differs, or a comment. Unless noted, the call rests on the fitted dose curve; in most records, active means well fitted curve in the direction sought with a large enough effect; inconclusive means small, poorly fitted or top-dose-only effect, or another doubt; inactive means no such curve, though single readings can be large; an effect the other way counts as inactive or inconclusive.

SMILES | Shiga toxin inh | LmPK inh | FBPA Giardia inh | RE007 growth inh | Cycloheximide cs | TbPYK inhibitor
Cc1ccc(NC(=O)CN(C)C(=O)CSc2nncn2C)cc1 | -14 | 3% | 5% | 12% | -6 | -1%
Cc1cc(Nc2ccc([N+](=O)[O-])cc2)nc2ccccc12 | 19 | -1% | -2% | -13% | -3 | 1%
O=C(NCCSc1ccccc1)c1ccc(Br)cc1 | 81* | -8% | -4% | 2% | 48* | -7%
COc1ccc2oc(-c3cccc(NC(=O)c4cc([N+](=O)[O-])ccc4N4CCOCC4)c3)nc2c1 | . | . | . | . | . | -2%
CC1CCCC(C)N1CCCNC(=O)c1ccc2nc(N3CCCCC3)sc2c1 (centres undefined) | 59* | -6% | 7% | -16% | 18* | -3%
O=C(Nc1nccs1)c1ccc(N2C(=O)C3CCCCC3C2=O)cc1 (centres undefined) | 70* | -6% | 2% | 2% | 37* | -2%
CCCN(C(=O)Cn1ncc2c([nH]c3ccccc32)c1=O)c1ccc(F)cc1 | . | . | . | . | . | -4%
c1csc(-c2noc(CN3CCc4sccc4C3)n2)c1 | 39* | 8% | -9% | 1% | 34* | 5%
CN(C)c1cccc(C(=O)NCCCSc2ccccc2)c1 | 47* | -1% | 5% | -4% | 37* | 0%
COc1ccccc1NC(=O)Cn1c(=O)c(CNc2ccccc2)cc2cc(OC)c(OC)cc21 | . | . | . | . | . | -3%
S=C(NCCc1ccccc1)NCCc1cnc[nH]1 | . | -5% | -26% | -7% | 16* | -7%
Cc1ccc(NC(=O)CCn2c(=O)c3cccn3c3ccccc32)c(Cl)c1 | . | . | . | . | . | 1%
COc1ccccc1NC(=O)Nc1ccc(F)c(F)c1 | 81* | ? | -23% | -19% | 66* | -3%
c1ccc(Nc2ccc(Nc3ccccc3)cc2)cc1 | . | . | . | -17% | . | 2%
CCCCCNC(=O)CCc1ccccc1 | 14 | 1% | 2% | -16% | 13* | 4%
Nc1ccc(NC(=O)NC2CCCCC2)cc1[N+](=O)[O-] | 65* | 4% | -11% | 11% | 33* | 0%
COc1ccc(C(=O)CNc2cccc(F)c2)cc1 | 87* | -4% | 4% | -6% | 50* | -9%
CC(=O)Nc1ccc(C=NNC(=O)C2CC2)cc1 | . | . | . | -9% | . | 7%
COc1ccc(OC)c(-c2csc(N3CCC(c4ccccc4)CC3)n2)c1 | -4 | 1% | 1% | -6% | 0 | 3%
O=C(CNC(=O)c1ccc(Cl)cc1)c1ccc(Cl)cc1 | 52* | 8% | -7% | -14% | 16* | 2%
COc1ccccc1/C=C/C(=O)N1CCCC1 | 36 | -5% | 1% | -10% | 33* | -7%
O=C(O)c1ccccc1C(=O)O | . | . | . | 8% | . | 4%
COCCCN1C(=O)C(=O)/C(=C(/O)c2ccc(S(=O)(=O)N3CCOCC3)cc2)C1c1ccc(OC)cc1 (centres undefined) | -8 | -1% | 16% | 2% | 6 | -23%
O=c1cc[nH]c2c(Cl)cccc12 | 41* | 0% | 0% | -3% | 21* | -3%
CC1CCCCC1n1c(-c2cccnc2)n[nH]c1=S (centres undefined) | -8 | 20µM* | -6% | 9% | -3 | 11µM*
SMILES | Shiga toxin inh | LmPK inh | FBPA Giardia inh | RE007 growth inh | Cycloheximide cs | TbPYK inhibitor
On1c(-c2ccccc2)nc2ccccc21 | 40 | -15% | 0% | 4% | 13 | 0%
O=C(COc1ccc(Cl)cc1)c1ccc(O)cc1O | 69* | 2% | -1% | -10% | 25* | 3%
COc1ccc(C(=O)CC(=O)C(=O)Nc2ccc(C)c(Cl)c2)cc1 | 29 | -3% | -16% | 0% | 23* | -4%
CCc1ccc(NC(=O)c2ccc3c(c2)N(Cc2ccc(C)cc2)CCS3)cc1 | . | . | . | . | . | 0%
Cc1cccc(C(=O)NCC(=O)NCCCSc2ccccc2)c1 | . | . | . | 19% | . | -2%
Cc1cccc(-n2ccnc2SCC(=O)Nc2ccc3c(c2)OCCO3)c1 | -2 | 1% | 1% | -1% | 27* | -9%
COc1ccc(C(=O)NC2(C(F)(F)F)C(=O)NC(C)=C2C#N)cc1 (centres undefined) | . | . | . | . | . | 0%
COc1cc(CNc2nc3ccccc3s2)cc(OC)c1OC | -7 | -7% | 2% | -18% | 12 | 2%
COc1ccc(OC)c(NC(=O)Cn2c(=O)cc(C)c3c(C)nn(-c4cccc(Cl)c4C)c32)c1 | . | . | . | . | . | 5%
O=C(c1cc(-c2cccc(Cl)c2)on1)N1CCOCC1 | 137* | -5% | -6% | 5% | 25* | 5%
FC(F)Sc1ccc(NC(=S)NC2CCCCC2)cc1 | 114 | 6% | -4% | -18% | 31* | -7%
COc1ccccc1CCNC(=O)c1ccc(NC(=O)N2CC(C)Sc3ccccc32)cc1 (centres undefined) | . | . | . | . | . | 3%
COc1ccccc1C=CC(=O)C=Cc1ccccc1OC | . | . | . | -18% | . | 0%
COc1cc2c(cc1NC(=O)C1CCCO1)oc1ccccc12 (centres undefined) | 134* | -5% | -10% | -30% | 50* | 1%
C/C(=N\NC(=O)c1cccnc1)c1ccc(C)c([N+](=O)[O-])c1 | 13 | -2% | 0% | -18% | 11 | -3%
CCOc1cccc2oc(-c3ccccc3Cl)cc(=O)c12 | + | . | 1%[89.2 µM] | . | 59* | .
CCCCC(Nc1ncnc2ccccc12)C(=O)O (centres undefined) | -10 | 0% | 0% | 10% | 5 | 10%
CNc1ccc(Br)cc(C(=O)/C=C/c2cccc(OC)c2OC)c1=O | 5 | 0% | ? | -10%[3.69 µM] | -2 | .
S=c1[nH]nc(-c2cccnc2)n1C1CCCCC1 | -19 | 8.9µM* | -23% | 0% | -5 | ?
Cc1nc(SCc2ccc(C#N)cc2)n[nH]1 | . | -2% | -19% | 0% | 18* | -2%
C[N+](C)(CCCCCC[N+](C)(C)C1c2ccccc2-c2ccccc21)C1c2ccccc2-c2ccccc21 | . | . | . | . | . | 3%
COc1ccccc1C(=O)N1CCC(c2noc(-c3ccc(S(=O)(=O)N4CCCC4)cc3)n2)CC1 | . | . | . | . | . | -2%
Cc1ccc(O)c(NC(=O)c2ccc3c(c2)C(=O)N(CC(C)C)C3=O)c1 | . | -2% | 13% | 3% | 33* | 4%
COc1cc(O)c(C(=O)O)c(-c2cc(O)c(O)cc2C)c1 | 8 | ? | 16% | -3% | 3 | 10µM*
CCc1cc(C)cc(OCCNC(=O)c2cncc(Br)c2)c1 | -7 | -2% | -5% | -3% | 2 | 0%
